Key:
Assay in all cases: PBM binding z-score (relative to random genomic background probes); higher = stronger binding; sequences stand for … in GC…GCGATTGACAGCGTAGAATGAAGG
[1] = system: PPARg:RXRa DBDmut IVT, anti-RXR (DBD mutation: RXRa K156A/R161A, NR concentration 270 nM, RXRa partner concentration 90 nM)
How it was run: (§1)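 Regression normalization was applied to scanned fluorescence from custom Agilent 4×180K protein-binding microarrays. Before scanning, arrays were incubated 1 h with ligand-free nuclear receptor dimers, and binding was detected with antibodies against each partner (one per run). Binding z-scores use the random background probes as reference.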

[2] = system: PPARg:RXRa IVT, anti-PPARg (NR concentration 270 nM, RXRa partner concentration 90 nM)
How it was run: as §1

[3] = system: PPARg DBDmut:RXRa IVT, anti-PPARg (DBD mutation: PPARg1 K132A/R137A, NR concentration 270 nM, RXRa partner concentration 90 nM)
How it was run: as §1

[4] = system: PPARg DBDmut IVT, anti-PPARg (DBD mutation: PPARg1 K132A/R137A, NR concentration 270 nM)
How it was run: as §1

[5] = system: PPARg homodimer (NR concentration 180 nM)
How it was run: as §1

[6] = system: PXR:RXRa (NR concentration 270 nM, RXRa partner concentration 90 nM)
How it was run: as §1

[7] = system: PXR homodimer (NR concentration 270 nM)
How it was run: as §1

[8] = system: RARa:RXR (NR concentration 270 nM, RXRa partner concentration 90 nM)
How it was run: as §1

[9] = system: RARa homodimer (NR concentration 270 nM)
How it was run: as §1

[10] = system: RARb:RXRa (NR concentration 270 nM, RXRa partner concentration 90 nM)
How it was run: as §1

[11] = system: RARb homodimer (NR concentration 270 nM)
How it was run: as §1

[12] = system: RARg:RXRa (NR concentration 270 nM, RXRa partner concentration 90 nM)
How it was run: as §1

[13] = system: RARg homodimer (NR concentration 270 nM)
How it was run: as §1

[14] = system: RXRa DBDmut IVT, anti-RXR (DBD mutation: RXRa K156A/R161A, NR concentration 90 nM)
How it was run: as §1

[15] = system: RXRa homodimer (NR concentration 180 nM)
How it was run: as §1

[16] = system: THRa:RXRa (NR concentration 90 nM, RXRa partner concentration 90 nM)
How it was run: as §1

[17] = system: THRa homodimer (NR concentration 90 nM)
How it was run: as §1

[18] = system: VDR homodimer (NR concentration 270 nM)
How it was run: as §1

Sequence	PBM binding z-score [1]	PBM binding z-score [2]	PBM binding z-score [3]	PBM binding z-score [4]	PBM binding z-score [5]	PBM binding z-score [6]	PBM binding z-score [7]	PBM binding z-score [8]	PBM binding z-score [9]	PBM binding z-score [10]	PBM binding z-score [11]	PBM binding z-score [12]	PBM binding z-score [13]	PBM binding z-score [14]	PBM binding z-score [15]	PBM binding z-score [16]	PBM binding z-score [17]	PBM binding z-score [18]
ACAAGCAGGCCAAGTTTGGGTCACTCAAACAAAG	0.823	1.59	-0.817	-0.239	-0.0252	0.706	-0.465	1.56	-0.485	2	2.34	2.8	1.88	-0.286	1.1	2.47	0.738	-0.0153
TGTCATAGTTCAAAGGTAACGTAAGTATCCACAC	-0.243	3.05	1.21	1.83	1.56	3.52	1.08	4.52	1.31	3.46	2.51	4.15	3.54	2.09	5.18	2.6	0.118	1.23
TCATATAGGTCAAGGTGAAAGTCGAACGATATGA	6.82	7.8	3.34	3.56	2.98	3.06	0.0786	3.99	0.732	4.84	3.84	5.31	5.43	1.56	5.05	3.47	1.36	0.356
CGAACTTGGTCATCCAGGACAGTGAATACATTGA	1.09	1.08	0.648	0.367	-0.34	0.166	0.269	0.326	-0.093	1.23	0.498	0.874	1.24	0.427	0.551	1.91	1.02	0.3
CCTACTGAGCCATCAGGTCATTGATATCAACGTT	1.16	1.31	0.489	-0.632	2.1	2.1	1.55	2.21	1.53	1.81	2.7	1.5	1.69	1.17	1.42	3.37	3.52	2.2
TCAATTAGTTGAAGGGCAACCGACGAGTCCGTTT	1.84	0.225	-0.0622	0.241	-0.0858	0.533	0.791	0.357	-0.199	1.54	1.28	0.369	0.258	1.02	0.562	0.164	-0.267	1.42
TCTCGGAGGACACGAGGGTCAGAGCTTTCCAGAG	1.25	0.292	-0.358	-0.909	0.294	0.835	-0.16	1.46	-0.665	2.38	2.81	2.58	2.96	0.569	1.33	2.48	0.409	0.685
CCTGCTAGGTCAATGGTAAGCTAAAGCAGCTCGC	4.33	3.43	-1.49	-0.489	1.05	0.564	-0.596	1.5	-0.463	3.79	2.43	3.52	3.82	1.66	1.96	2.03	0.52	-0.274
CATACAGGGTCAGCTAGGCCAGAGTCGGGACGGC	1.33	2.55	0.623	0.297	2.62	2.15	-0.0453	3.26	0.539	4.13	3.18	4.42	4.67	2.13	4.21	3.08	0.802	1.31
CGTCAGAGTTCAAGGTAACGTAACAGAAAGCAGC	0.546	0.936	-0.0239	0.226	2.34	4.5	2.86	3.31	0.785	4.36	3.02	4.6	5.3	4.91	4.35	2.74	1.04	4.53
TAGCCTAGGTCATGCGGGCCAGTTTAGTGTCGGC	2.01	2.55	-0.215	-0.754	0.303	1.59	-0.464	2.22	-0.83	3.45	3.03	3.96	4.73	0.93	3.2	3.02	1.07	0.95
ATACCAAGCTGATCGTGAGGTCGTTGATACTAAC	-0.185	0.0581	0.404	0.536	0.45	1.49	1.06	1.26	0.317	0.454	1.07	0.355	0.15	0.629	0.837	2.12	1.76	2.35
ATACCAAGGTGATCCTGAGGTCGTTGATACTAAC	0.567	1.08	0.87	0.266	0.931	3.21	1.41	2.34	0.52	1.39	1.82	2.54	0.948	0.968	2.08	3.67	2.52	2.87
CGGACGAGGGCATGAGTTGATAGCAAATGCCGAT	1.74	0.979	-0.792	-1.58	-0.164	0.528	0.00329	0.284	0.0592	2.03	0.742	1.16	1.89	2.01	0.928	1.17	-0.188	1.46
ATATGTAGGATAAGGGTCATTCAGGTTGGTTCGC	4.06	5.32	1.23	0.978	3.23	4.9	2.87	4.72	2.11	3.18	3.69	3.9	3.42	2.09	4.8	3.25	1.38	4.54
TCGAGTAGGTTAGTCGGGGCATTTAGCCAACATA	2.28	1.85	-0.436	-0.412	0.35	0.275	-0.067	0.501	-0.283	0.582	0.426	0.175	-0.0384	0.477	0.261	1.12	-0.042	0.418
CGAACTAGGTCATCCAGCACAGTGAATACATTGA	8.26	8.11	2.99	2.39	1.64	1.47	0.241	2.25	0.526	3.71	2.79	4	4.55	2.13	2.92	2.85	1.13	1.16
CGTCCAAGGTCGATGCTAGGTCAGTGAAAGCATT	0.324	0.816	-0.113	-0.767	1.54	2.04	0.704	2.49	-0.458	2.92	3.05	4.58	2.78	1.32	1.41	3.28	1.45	1.09
ATATGTAAGTTAGCTGGGGTCATTCAGACTAGGC	0.965	1.4	0.49	0.596	1.64	5.82	6.58	5.31	0.998	2.47	3.29	3.58	2.19	1.95	5.13	4.31	3.21	4.9
CCTTCCGGGTCACTCCAGGTTATAGCATCGGAGT	3.76	4.8	0.383	-0.795	1.88	4.83	0.335	3.65	0.518	3.77	3.42	4.34	3.95	1.2	4.33	5.19	2.37	1.77
ACTAGTTGGTCAGCTGACGTCACACACAATTCGG	0.857	0.972	0.728	0.709	0.152	0.163	-0.648	0.0415	0.251	0.952	0.958	0.549	0.913	0.433	0.459	0.178	0.155	-0.472
CTCGAAAGGTCGGTTCAGGTGAGTATACGGATAA	0.179	0.896	0.489	0.134	0.753	2.53	0.887	2.11	0.864	2.96	2.52	2.64	2.62	1.52	2.23	5.09	1.1	2.34
GCTGCTAGGTCAACTGTTGGTCAGCTAAAGCTCG	5.26	4.32	0.227	-0.586	1.68	1.48	-0.906	2.9	-0.53	4.42	3.66	5.23	5.32	1.66	3.12	2.84	0.983	-0.34
ACTATAAGTTGACTTAGGGCAACCGATACGACGC	-0.174	0.419	0.924	0.648	0.0162	0.385	0.624	0.604	0.56	1.2	1.03	1	1.11	0.718	0.692	2.4	0.322	0.647
TCTTGTAGATCAAACAGGTTAAGAAAGCCTGAGT	1.7	0.783	1.28	0.534	-0.369	0.754	0.338	0.849	0.0835	0.288	0.167	0.214	0.186	0.683	0.587	0.607	-0.548	0.0762
ACAGACAGGTGATGAAGGTAACTCCGGCTATCAT	0.0958	0.462	0.468	0.294	-0.227	0.0944	-0.1	0.357	0.0561	0.429	0.376	0.136	0.355	-0.394	0.346	0.328	0.183	-0.00954
ACTATTAGTAGAGACGAGGGCAACCGATAGGTTG	-0.0666	0.751	1.1	0.293	0.251	0.541	0.137	0.421	0.262	0.97	0.968	0.616	0.804	0.392	0.661	0.934	0.11	0.675
CCTTACGGGTCACTGACAAGTTATAGCATTTGGA	3.61	3.76	0.661	0.743	2.03	2.77	-0.0294	3.98	1.19	3.81	2.62	4.86	4.71	1.85	5.12	2.29	0.165	0.93
TCATATAGGGAAATGCTAGGTGAAAGTCCGATCT	2.89	1.33	1.18	0.79	0.712	0.607	0.552	0.746	0.849	0.226	0.336	0.235	0.101	1.66	0.678	0.846	0.365	0.19

From the supplement of paper PMC6555819
